Compound activity deposited in PubChem BioAssay by several laboratories.
Bim-Mcl-1: inhibitors of Bim peptide binding to Mcl-1, primary screen, biochemical, bead-based flow cytometry, multiplex. Induced myeloid leukemia cell differentiation protein Mcl-1 (Homo sapiens), Q07820. Bim peptide-Mcl-1 binding. inhibition, % at 10 µM. 0.1% of 190,000 active. AID 1009, 2008; in the data active means inhibition above about 40%
Target sequence (Q07820 whole entry, looked up): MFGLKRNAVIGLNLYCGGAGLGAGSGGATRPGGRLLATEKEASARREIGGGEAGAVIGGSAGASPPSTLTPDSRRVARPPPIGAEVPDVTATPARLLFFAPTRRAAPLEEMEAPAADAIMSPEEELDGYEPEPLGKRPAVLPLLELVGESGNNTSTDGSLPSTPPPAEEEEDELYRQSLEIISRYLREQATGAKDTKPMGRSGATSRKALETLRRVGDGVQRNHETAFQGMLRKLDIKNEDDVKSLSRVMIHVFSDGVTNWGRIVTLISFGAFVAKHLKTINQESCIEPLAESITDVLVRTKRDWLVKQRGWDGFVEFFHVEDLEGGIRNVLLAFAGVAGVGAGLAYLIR
Mcl1-Bid inh: Mcl-1/Bid binding inhibitors, primary screen, biochemical, TR-FRET, 1536-well | TR-FRET Mcl-1/Bid-Dy647 peptide binding | inhibition, % at 21.7 µM | Induced myeloid leukemia cell differentiation protein Mcl-1 (Homo sapiens), Q07820 | 0.97% of 220,000 active;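 active means compounds that cut the binding signal by more than half at the single screening dose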;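 further: His-tagged Mcl-1 with europium anti-His antibody binding Bid BH3 peptide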
Mcl1-Noxa inh: Mcl-1/Noxa binding inhibitors, primary screen, biochemical, TR-FRET, 1536-well; Induced myeloid leukemia cell differentiation protein Mcl-1 (Homo sapiens), Q07820; TR-FRET Mcl-1/Noxa peptide binding, 2 h; inhibition, % at 21.7 µM; 1.5% of 220,000 active;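 active means compounds that cut the protein-peptide binding signal by more than 50% relative to plate controls in a single-dose test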;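 further: His-tagged Mcl-1 with rhodamine Noxa BH3 peptide and terbium anti-His antibody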
14-3-3 Bad PPI: inhibitors of 14-3-3 zeta/Bad binding, primary screen, biochemical, TR-FRET, bovine 14-3-3 zeta; 14-3-3 protein zeta/delta (Bos taurus), P63103; TR-FRET 14-3-3zeta/Dy647-pBad peptide displacement, 1 h; inhibition, % at 21.7 µM; 0.71% of 220,000 active; AID 781, 2007;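 active means inhibition above about 70%, limit read from the data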
Target sequence (P63103 whole entry, looked up): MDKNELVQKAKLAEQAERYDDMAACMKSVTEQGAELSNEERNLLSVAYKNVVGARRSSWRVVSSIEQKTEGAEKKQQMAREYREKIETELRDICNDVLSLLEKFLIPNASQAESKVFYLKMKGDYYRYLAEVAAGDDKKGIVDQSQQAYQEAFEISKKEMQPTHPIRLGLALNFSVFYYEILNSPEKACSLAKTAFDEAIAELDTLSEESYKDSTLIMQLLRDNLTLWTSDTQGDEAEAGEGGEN
p47phox inh: p47phox/p22phox peptide binding inhibitors, primary screen, biochemical, uHTS, NADPH oxidase regulatory subunit. fluorescence polarization, 2 h. Neutrophil cytosol factor 1 (Homo sapiens), P14598. 0.53% of 220,000 active. inhibition, % at 24.7 µM
eIF4E-4G inh: eIF4E–eIF4G protein interaction inhibitors, primary screen, biochemical, uHTS, TR-FRET, eIF4GI fragment | AID 782, 2007 | inhibition, % at 21.7 µM | 0.37% of 220,000 active | TR-FRET eIF4E-eIF4GI(517-606) binding, 2 h
Numbers stand for hits; i = inactive; nt = not tested or not shown. This is a sample that favours compounds with a hit; in the whole collection about 3.4% have one here.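 How the source made its calls, unless noted: active means inhibition above about 30% (limit read from the data); inactive means the rest.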

SMILES | Bim-Mcl-1 | Mcl1-Bid inh | Mcl1-Noxa inh | 14-3-3 Bad PPI | p47phox inh | eIF4E-4G inh
O=C(O)CCn1cc(C=C2C(=O)NC(=S)NC2=O)c(-c2cc3ccccc3oc2=O)n1 | i | i | 81.0 | i | i | i
COc1ccc(-n2cnc3cc(C(=O)N4CCC5(CC4)OCCO5)ccc32)cc1 | i | i | i | i | nt | i
O=C1NC(=O)C(=Cc2ccc(N3CCOCC3)o2)C(=O)N1 | i | i | i | i | 58 | i
COc1ccc(N2C(=O)CC(N3CCC(n4c(=O)[nH]c5ccccc54)CC3)C2=O)cc1 (stereo not given) | i | i | i | i | i | i
COc1ccc(CN2CCN(C(=O)Cc3ccccc3)CC2)c(OC)c1 | i | i | i | i | i | i
CC/C(=N\NC(=O)Nc1ccccc1)c1c(O)n(Cc2ccccc2)c(=O)[nH]c1=O | nt | i | i | i | i | i
Cc1ccc(NC(=O)CN2C(=O)CN=C(c3ccccc3)c3cc(Cl)ccc32)cc1 | i | i | i | i | i | i
Cc1ccc(N2CCN(CCc3ccccc3)CC2)cc1 | i | i | i | 83 | i | i
CSc1ccc(C(=O)C2CCCN(CCCn3cccn3)C2)cc1 (stereo not given) | i | 65.2 | i | i | i | i
CC(=O)NC(Cc1ccc(N(CCCl)CCCl)cc1)C(=O)NCC(=O)NCC(=O)O (stereo not given) | i | i | i | i | i | i
COc1ccc2c(c1)CC1(CN2C)C(=O)NC(=O)N(CCc2ccccc2)C1=O (stereo not given) | i | i | i | i | i | i
CCCC(=O)NC(Oc1ccc(OC)cc1)C(Cl)(Cl)Cl (stereo not given) | i | i | i | i | i | i
Cc1cccc(-n2c(-c3cccs3)nc3ccccc3c2=O)c1 | i | 58 | i | 71 | i | i
CNC(=O)N(C)c1ccc(C(O)(C(=O)OC)C(F)(F)F)cc1 (stereo not given) | nt | i | i | i | i | i
O=C(O)CCn1cc(C=C2C(=O)NC(=S)NC2=O)c(-c2ccccc2)n1 | i | i | 61.9 | i | i | i
CN(Cc1ccccc1)C(=C(Cl)Cl)/C(=C1/NCCN1Cc1ccc(Cl)nc1)[N+](=O)[O-] | i | i | i | i | i | i
Cc1ccc(-c2nc(N3CCOCC3)s[n+]2-c2ccccc2)cc1 | i | i | i | i | 38.0 | i
COc1ccccc1CCNCc1cc2c(cc1[N+](=O)[O-])OCO2 | i | i | i | i | i | i
CCCC(=O)NC(Oc1ccccc1Cl)C(Cl)(Cl)Cl (stereo not given) | i | i | i | 77.3 | i | i
CCN(CC)c1ccc(/C=C2/C(=O)NC(=O)N(Cc3ccco3)C2=O)cc1 | i | i | i | i | 168 | i
CCOC(=O)c1cc(C(O)(C(=O)OC)C(F)(F)F)c(/N=C/N(C)C)o1 (stereo not given) | i | i | 86 | i | i | i
COc1ccc(CN2C(=O)NC(=O)/C(=C/c3ccc([N+](=O)[O-])s3)C2=O)cc1 | nt | i | 65.0 | i | i | i
COC(=O)C1=Nc2ccccc2/C1=C\c1c(O)n(C)c(=O)n(C)c1=O | nt | i | i | i | i | i
CC(=O)OC1N=C(c2ccccc2)c2cc(Br)ccc2N(C)C1=O (stereo not given) | i | i | i | i | 32.2 | i
Cc1cc(/C=C2/C(=O)NC(=O)N(Cc3ccco3)C2=O)c(C)n1-c1ccccc1 | i | i | i | i | i | i
SMILES | Bim-Mcl-1 | Mcl1-Bid inh | Mcl1-Noxa inh | 14-3-3 Bad PPI | p47phox inh | eIF4E-4G inh
COc1ccc(CN2C(=O)NC(=O)/C(=C\c3ccco3)C2=O)cc1 | i | i | i | i | i | i
COc1ccc(/C=C2/C(=O)NC(=S)N(C3CC3)C2=O)cc1CN1C(=O)c2ccccc2C1=O | i | i | 95 | i | i | i
C1=C(c2c[nH]c3ccccc23)CCN(Cc2ccccc2)C1 | i | i | i | i | i | i
CCOP(=O)(OCC)/C(C#N)=C/c1ccoc1 | nt | i | i | i | i | i
Cc1ccc(N2C(=O)/C(=C/N3CCN(C(=O)c4ccco4)CC3)C(=O)NC2=S)cc1C | i | i | i | i | i | i
COc1ccc(/C=C2/C(=O)NC(=O)N(C3CCCCC3)C2=O)cc1CSc1ccccn1 | i | i | i | i | i | i
CCOC(=O)c1c(NC(=O)C(c2ccccc2)c2ccccc2)sc2c1C1CCN2CC1 | i | i | i | 79 | i | i
O=c1cccc2n1CC1CC2CN(Cc2c(F)cccc2Cl)C1 (stereo not given) | i | i | i | 77 | i | i
COc1cc2c(cc1O)C[C@H]1NCCc3cc4c(c-2c31)OCO4 | i | i | 79 | i | i | i
Nc1cc(Cl)c2nonc2c1[N+](=O)[O-] | i | i | i | i | i | i
C=CCN1C(=O)/C(=C/c2ccc(N3CCOCC3)o2)C(=O)NC1=S | i | i | i | i | i | i
CN[C@@H]1C[C@@H](c2ccc(Cl)c(Cl)c2)c2ccccc21 | i | i | i | i | i | 99
O=c1[nH]c(=O)n(-c2ccc(Br)cc2)c(O)c1C=NCCN1CCCCC1 | nt | i | i | i | i | 92.8
COc1ccccc1N(CC(=O)NC1CCCCC1)C(=O)c1cnn(C(C)C)c1 | i | i | i | i | 33.1 | i
CN(C)c1ccc(CN2CC=C(c3ccc(F)cc3)CC2)cc1 | i | i | i | 73 | i | i
Cn1c(CN2CCN(C(=O)COc3ccccc3)CC2)nc2cc([N+](=O)[O-])ccc21 | i | i | i | i | i | i
CCC(C)N1C(=O)NC(=O)C2(Cc3c(ccc4ccccc34)N(C)C2)C1=O (stereo not given) | i | i | 58.9 | i | i | i
COc1cccc(CCNCc2c(F)cccc2F)c1 | i | i | i | i | i | i
Cc1nn(Cc2ccc(Cl)cc2Cl)c(Cl)c1C(=O)Nc1ccc(OC(F)F)cc1 | i | i | i | i | i | i
CN(C)c1ccc(/C=C2/C(=O)NC(=O)N(Cc3ccco3)C2=O)cc1 | i | i | i | i | 78 | i
Cc1ccc(CC(=O)N2CCN(Cc3ccccc3)CC2)cc1 | i | i | i | i | i | i
COc1cc(CN=C(C)c2c(O)n(C3CCCCC3)c(=O)[nH]c2=O)cc(OC)c1 | nt | i | i | i | i | i
